Bioassay records as filed in PubChem.
Giardia FBPA inh – qHTS Assay for Inhibitors of Fructose-1,6-bisphosphate Aldolase from Giardia Lamblia | AID 2451, 2010 | A8B2U2 | purified Giardia FBPA | 0.71% of 290,000 active | Potency, µM (highest dose often 59.6 µM), inactives show at the top dose activity, negative = inhibition, most hits filed as inhibitors; note: potency is the fitted concentration of half-maximal effect; nearly all actives have a fitted effect of over 55% in size
Target sequence (A8B2U2 whole entry, looked up): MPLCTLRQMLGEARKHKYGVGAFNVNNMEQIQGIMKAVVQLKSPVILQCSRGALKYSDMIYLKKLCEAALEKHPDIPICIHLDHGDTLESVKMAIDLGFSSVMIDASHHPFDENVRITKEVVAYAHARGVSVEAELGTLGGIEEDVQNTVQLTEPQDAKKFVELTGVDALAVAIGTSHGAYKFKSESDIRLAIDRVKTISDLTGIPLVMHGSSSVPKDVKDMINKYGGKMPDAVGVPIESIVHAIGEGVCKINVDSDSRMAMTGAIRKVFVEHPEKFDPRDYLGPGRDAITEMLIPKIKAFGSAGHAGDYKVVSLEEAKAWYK
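40 nM FBPA preincubated 10 min at RT with compound (up to 57.5 uM final), then substrate plus GAPDH/TPI/NAD/arsenate coupling and diaphorase/resazurin added. Fluorescence read after 20 min at RT, 525/598 nm.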
RE007 growth inh – qHTS Assay for Inhibitors of the HIV-1 protein Vpr; Potency, µM (titrated, usually from 92.2 µM), for inactives: at the highest dose activity change, negative = less growth, actives largely listed as inhibitors; 0.21% of 360,000 active; S. pombe RE007 Vpr strain, BacTiter-Glo ATP luminescence, 24 h; active = well fitted falling curve with a large enough effect; inconclusive = small, poorly fitted or top-dose-only effect; inactive = no such curve, though single readings can be large or run the other way; note: potency is the fitted concentration of half-maximal effect; nearly all actives have a fitted effect of over 50% in size
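Fission yeast RE007 carrying one integrated HIV-1 vpr copy, seeded at OD 0.01 in PMG+AL medium with 23 nL pinned compound. Grown 24 h at 30 degrees; viability read by BacTiter-Glo luminescence after 5 min.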
Tb PYK inh – qHTS of Trypanosoma Brucei Inhibitors; 0.12% of 410,000 active; pyruvate kinase (Trypanosoma brucei), Q57TT1; Potency, µM (series often up to 76.8 µM), for the others: at the top dose activity, negative = inhibition, hits mostly inhibitors; TbPYK enzyme, Kinase-Glo Plus ATP luminescence, 45 min; note: potency is the fitted concentration of half-maximal effect; nearly all actives have a fitted effect of over 50% in size
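In this concentration-response screen, enzyme-free wells defined baseline while DMSO plates tracked drift. Each reaction combined TbPYK, substrate, compound and 130 uM ADP for 45 min at room temperature. Kinase-Glo Plus luminescence gave the signal.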
Sm TGR block – qHTS Assay for the Inhibitors of Schistosoma Mansoni Peroxiredoxins; 3% of 360,000 active; purified TGR, DTNB reduction, TNB absorbance 405 nm; Schistosoma mansoni thioredoxin glutathione reductase (TGR), Q962Y6; Potency, µM (highest dose often 114 µM), for inactives: top-dose activity change, negative = inhibition, most hits filed as inhibitors; note: potency is the fitted concentration of half-maximal effect; nearly all actives have a fitted effect of over 60% in size
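First, TGR (20 nM dispensed) and NADPH were mixed with compound. Second, a 15 min room-temperature incubation followed. Third, further NADPH and then DTNB were added to start the reaction. Finally, TNB absorbance was monitored kinetically.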
HCMV inh – qHTS Assay for inhibitors of the human cytomegalovirus (HCMV) | HFF cells, HCMV-luciferase reporter, 72 h; stronger effect = lower value | activity change, negative = inhibition, % at 57.5 µM | 4.5% of 410,000 active | AID 1259415, 2018; in the data active = activity change below about -60%; inconclusive = no clear call, values can overlap the other calls; inactive = above about -39%
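After 16 h attachment at 37C, HFF cells received test compound and HCMV-luciferase (1 PFU/cell); reporter luminescence read 72 h later, data normalized against buffer-only and known inhibitor Salinomycin.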
FMDV inh – High Throughput Screening for Foot and Mouth Disease Virus Antivirals | FMDV antiviral cell-based qHTS | Potency, µM (titrated, usually from 57.9 µM), for the others: top-dose activity change, negative = inhibition, hits mostly inhibitors | 1.2% of 410,000 active | AID 1159524, 2015; calls by dose curve; tested in HEK293T cells; note: read-out not given here; potency is the fitted concentration of half-maximal effect; nearly all actives have a fitted effect of over 45% in size
Starred values were filed as active, the others as inactive; ? = inconclusive; . = not tested or not shown; [ ] = another dose, or the depositor's remark. This is a sample that favours compounds with a hit; in the whole collection about 7.7% have one here. Unless noted, calls come from the whole dose curve; as a rule, active = well fitted curve in the direction sought with a large enough effect; inconclusive = small, poorly fitted or top-dose-only effect, or another doubt; inactive = no such curve, though single readings can be large; an effect the other way counts as inactive or inconclusive. % is set by controls: 0 for no effect and ±100 for the full control effect.

SMILES	Giardia FBPA inh	RE007 growth inh	Tb PYK inh	Sm TGR block	HCMV inh	FMDV inh
COc1cccc(OC)c1C(=O)Nc1ccc2c(c1)OCCO2	1.8%	-1.1%	7.5%	1.6%	-79.1*	-3.0%
O=c1c(-c2ccco2)[n+]([O-])c2ccccc2n1OCc1c(F)cccc1F	-6.9%	7.3%	0.0%	15.8µM*	35.1	?
CC(C)N1C(=O)/C(=C\c2nc3ccccc3c(=O)n2-c2ccccc2)c2ccccc21	-15.7%	-8.6%	-3.1%	-4.5%	-95.0*	17.8µM*
Cc1c2cnn(-c3ccccc3)c(=O)c2c(C)n1C(C)C(=O)Nc1ccccc1C(F)(F)F (stereo unspecified)	.	.	-8.0%	-3.9%	-11.1	?
Cc1nnc2n(C3CCCCC3)c(=O)c3c4c(sc3n12)COC(C)(C)C4	6.1%	-0.9%	3.8%	39.8µM*	-27.7	2.3%
COc1ccc(-c2nn(-c3ccccc3)cc2C(=O)n2nnc3ccccc32)cc1	-1.9%	-10.5%	-0.9%	22.4%	76.8	20µM*
O=C(c1ccc2ncsc2c1)N1CCN(c2nc3ccccc3s2)CC1	.	9.3%	-1.6%	-20.5%	-73.8*	?
CCOC(=O)C1CCCN(C(=O)c2cnn(-c3ncc4c(n3)-c3ccccc3CCC4)c2C2CC2)C1 (stereo unspecified)	.	.	.	.	.	44.5%
Cc1ccc(-n2ncc3c(=O)[nH]c(SC(C)C)nc32)cc1	-2.2%	-23.9%	-4.2%	3.6%	-95.6*	-20.2%
CCOC(=O)NC1(Nc2ccc(C)cc2)Oc2ccccc2O1	-12.3%	-14.3%	?	39.8µM*	40.4	12.8%
O=C(/C=C/c1cccs1)Nc1nccs1	5.3%	-9.3%	-1.6%	8.5%	59.1	54.8%
OC[C@@H]1CN(CCc2ccccc2)C[C@H](n2cnc3c(NCc4ccc(F)cc4)ncnc32)O1	.	4.6%	-0.6%	.	-65.6*	0.0%
CCOc1ccc2nc(NC(=O)c3ccccn3)sc2c1	?	14.1µM*	-11.4%	-7.5%	-99.8*	-83.9%
CCOC(=O)NNc1ccc2nonc2c1[N+](=O)[O-]	7.06µM*	25.1µM*	-16.5%	15.8µM*	.	-25.3%
O=C(c1cccn1-c1nnc(N2CCCCC2)s1)N1CCN(c2ccccc2)CC1	.	.	7.3%[15.4 µM]	0.1%	0.0	-1.1%
CCN(CC)Cc1c(NC(=O)c2ccccc2)sc(C)c1C	-3.4%	-3.0%	-1.8%	8.91µM*	58.9	28.7%
COC(=O)c1ccc(C(c2c(C)[nH][nH]c2=O)c2c(C)[nH][nH]c2=O)cc1	-7.8%	7.0%	-1.9%	-7.1%	-16.9	-14.0%
CCOc1c(C(N)=O)c(-c2ccccc2)c2c(=O)[nH]c3ccccc3n12	7.8%	6.3%	-6.6%	6.6%	-60.2*	-0.2%
COc1cc([C@H]2Oc3cc([C@H]4Oc5cc(O)cc(O)c5C(=O)[C@@H]4O)ccc3O[C@@H]2CO)ccc1O	1.0%	4.9%	-1.9%	-17.1%	-19.5	?
COc1ccccc1N=c1oc2cc(O)ccc2cc1C(=O)NCC1CCCO1 (stereo unspecified)	1.5%	-18.1%	7.3%	-1.8%	-16.0	4.3%
COc1cc(SC)ccc1C(=O)N1CCN(S(=O)(=O)/C=C/c2ccccc2)CC1	.	11.5%	5.2%	39.8µM*	-1.9	?
COc1cc(NC(=O)CN2C(=O)C(c3ccc(Cl)cc3)=NC23CCCCC3)cc(OC)c1	.	.	5.2%	3.2%	-92.5*	-25.7%
CC(c1ccccc1)C1CC(=O)N(CC(=O)O)C1=O (stereo unspecified)	7.6%	8.4%	1.0%	4.2%	37.7	.
COC(=O)c1c(NC(=O)c2cccs2)sc2c1CCC(C)C2 (stereo unspecified)	-10.2%	-16.7%	7.6%	3.7%	43.0	39.8%
Cc1ccc(C2=NCC(C)n3nc4ccccc4c32)cc1 (stereo unspecified)	.	.	.	.	-9.2	.
